Source: article PMC9838217, “Structure of SALL4 zinc finger domain reveals link between AT-rich DNA binding and Okihiro syndrome”
Changes are numbered by the printed parent chain.

Columns and labels:
Assay in all cases: HT-SELEX; high values mean tight binding
Details in all cases: protein: recombinant; vector His6-GST; dsDNA, one strand shown
SALL4 ZFC4 WT (HT-SELEX) = molecular target: T1, SALL4 ZFC4 WT (HT-SELEX) (Mus musculus, UniProt Q8BX22 870-940)
T1 sequence: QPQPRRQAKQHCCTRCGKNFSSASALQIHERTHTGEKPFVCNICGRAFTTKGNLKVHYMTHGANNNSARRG
Outline: (§1)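 A 100 µl reaction of 10 mM Tris–HCl pH 7.5, 50 mM NaCl, poly(dI-dC) and DTT held purified recombinant mouse SALL4 zinc finger cluster 4 (residues 870–940, 1 µg) and library DNA (1.5 µg first cycle, 200 ng later) for 10 min at room temperature. Complexes captured on Ni2+ beads were washed, PCR-amplified and reselected for up to 6 cycles, in triplicate, then MiSeq-sequenced and scanned for 6-mers. Binding signal is the read fraction of each canonical k-mer expressed as fold change over the initial random library.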

[1] = molecular target: T2, SALL4 ZFC4 R900W (HT-SELEX) (Mus musculus, UniProt Q8BX22 870-940, R900W)
T2 sequence: T1 sequence with R31W
Outline: as §1

[2] = molecular target: T3, SALL4 ZFC4 G921D (HT-SELEX) (Mus musculus, UniProt Q8BX22 870-940, G921D)
T3 sequence: T1 sequence with G52D
Outline: as §1

Row | Sequence | binding signal (SALL4 ZFC4 WT (HT-SELEX)) | binding signal [1] | binding signal [2]
1 | AAATTA | 3.81 ± 0.372 fold-change vs cycle 0 | 2.45 ± 0.183 fold-change vs cycle 0 | 2.13 ± 0.261 fold-change vs cycle 0
2 | ATGCTC | 0.663 ± 0.0343 fold-change vs cycle 0 | 0.754 ± 0.0376 fold-change vs cycle 0 | 0.845 ± 0.0337 fold-change vs cycle 0
3 | GCCTTA | 0.573 ± 0.0273 fold-change vs cycle 0 | 0.685 ± 0.0271 fold-change vs cycle 0 | 0.783 ± 0.0268 fold-change vs cycle 0
4 | CCTTTC | 0.765 ± 0.031 fold-change vs cycle 0 | 0.942 ± 0.0414 fold-change vs cycle 0 | 0.934 ± 0.0409 fold-change vs cycle 0
5 | CCTAAA | 1.13 ± 0.0805 fold-change vs cycle 0 | 1.27 ± 0.0327 fold-change vs cycle 0 | 1.18 ± 0.0527 fold-change vs cycle 0
6 | ACACGA | 0.663 ± 0.0255 fold-change vs cycle 0 | 0.777 ± 0.0248 fold-change vs cycle 0 | 0.869 ± 0.0214 fold-change vs cycle 0
7 | CTAGAC | 0.775 ± 0.0462 fold-change vs cycle 0 | 0.888 ± 0.0389 fold-change vs cycle 0 | 0.932 ± 0.00894 fold-change vs cycle 0
8 | GGACGA | 0.34 ± 0.0131 fold-change vs cycle 0 | 0.412 ± 0.0156 fold-change vs cycle 0 | 0.498 ± 0.0522 fold-change vs cycle 0
9 | CAGTGG | 0.426 ± 0.0423 fold-change vs cycle 0 | 0.497 ± 0.0328 fold-change vs cycle 0 | 0.595 ± 0.0248 fold-change vs cycle 0
10 | CAAGCA | 0.6412 ± 0.00497 fold-change vs cycle 0 | 0.724 ± 0.0186 fold-change vs cycle 0 | 0.814 ± 0.0122 fold-change vs cycle 0
11 | ATATCA | 2.74 ± 0.247 fold-change vs cycle 0 | 2.05 ± 0.0942 fold-change vs cycle 0 | 1.83 ± 0.136 fold-change vs cycle 0
12 | AGCTAT | 1.19 ± 0.0625 fold-change vs cycle 0 | 1.26 ± 0.0563 fold-change vs cycle 0 | 1.27 ± 0.0842 fold-change vs cycle 0
13 | CGAAAG | 0.614 ± 0.0288 fold-change vs cycle 0 | 0.735 ± 0.037 fold-change vs cycle 0 | 0.79 ± 0.0572 fold-change vs cycle 0
14 | ACAACC | 0.707 ± 0.0139 fold-change vs cycle 0 | 0.814 ± 0.0173 fold-change vs cycle 0 | 0.875 ± 0.0311 fold-change vs cycle 0
15 | ATTAAT | 6.27 ± 0.662 fold-change vs cycle 0 | 2.77 ± 0.256 fold-change vs cycle 0 | 2.34 ± 0.327 fold-change vs cycle 0
16 | AGACCT | 0.753 ± 0.0476 fold-change vs cycle 0 | 0.917 ± 0.0202 fold-change vs cycle 0 | 0.963 ± 0.0152 fold-change vs cycle 0
17 | AATATT | 5.49 ± 0.414 fold-change vs cycle 0 | 2.54 ± 0.119 fold-change vs cycle 0 | 2.19 ± 0.255 fold-change vs cycle 0
18 | AATTTG | 1.6 ± 0.112 fold-change vs cycle 0 | 1.56 ± 0.101 fold-change vs cycle 0 | 1.51 ± 0.0903 fold-change vs cycle 0
19 | ATTGGG | 0.725 ± 0.0369 fold-change vs cycle 0 | 0.818 ± 0.0162 fold-change vs cycle 0 | 0.856 ± 0.0353 fold-change vs cycle 0
20 | GAACGA | 0.753 ± 0.0422 fold-change vs cycle 0 | 0.856 ± 0.0556 fold-change vs cycle 0 | 0.9 ± 0.0297 fold-change vs cycle 0
21 | CGTTAG | 0.723 ± 0.0258 fold-change vs cycle 0 | 0.82 ± 0.0289 fold-change vs cycle 0 | 0.902 ± 0.0446 fold-change vs cycle 0
22 | ATTCCC | 0.877 ± 0.0328 fold-change vs cycle 0 | 0.943 ± 0.055 fold-change vs cycle 0 | 0.984 ± 0.0201 fold-change vs cycle 0
23 | AATGGC | 0.467 ± 0.0217 fold-change vs cycle 0 | 0.534 ± 0.0101 fold-change vs cycle 0 | 0.662 ± 0.067 fold-change vs cycle 0
